About 8,800 targets were measured; listed, in parts, are those with a hit and a random draw of the rest. About 0.5% of all pairs of compound and target were hits.
Key:
Test in all cases: log2 fold change, soluble protein after heating vs DMSO (PISA); higher = thermal stabilisation; K562 lysate, 10 uM; active = over 0.2 and 3.5 SD of the protein, either way, in both replicates (recomputed)
ibrutinib = compound: C=CC(=O)N1CCC[C@@H](n2nc(-c3ccc(Oc4ccccc4)cc3)c3c(N)ncnc32)C1 [ibrutinib]
How it was run: (§1)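 Values give the log-two fold change in thermal stability against solvent controls, from duplicates. Crude K562 extract at 1 mg/mL protein, made by dounce homogenisation in PBS pH 7.4 with 1 mM MgCl2, was treated with 10 μM compound for 30 min. After 3 min heating across 48°C-58°C, aliquots were pooled, adjusted to 0.5% NP-40 at 4°C and centrifuged at 21,000xg for 90 min. The supernatant was measured by TMTpro 16plex LC-MS/MS with channel sums equalised.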

[1] = compound: CC(=O)c1cnc2ccc(-c3cc(Cl)c(O)c(Cl)c3)nc2c1N[C@H]1CC[C@H](CN(C)C)CC1
How it was run: as §1

ralimetinib = compound: CC(C)(C)Cn1c(N)nc2ccc(-c3[nH]c(C(C)(C)C)nc3-c3ccc(F)cc3)nc21 [ralimetinib]
How it was run: as §1

[2] = compound: CC(C)(O)CC(=O)NCCn1ccc2ncnc(Nc3ccc(Oc4cccc(C(F)(F)F)c4)c(Cl)c3)c21
How it was run: as §1

[3] = compound: CC(C)C1=C2N=C(C=C(N2N=C1)NCC3=CC=CC=C3)NCCCCCCN
How it was run: as §1

[4] = compound: CC1=C(C2=C(C=C1)C(=O)C3=CC=CC=C3N2CCCN)C
How it was run: as §1

[5] = compound: CC1=C(C=C(C=C1)NC(=O)C2=CC(=CC=C2)N(C)C)NC(=O)C3=CC=C(C=C3)O
How it was run: as §1

[6] = compound: CC1=CC=C(C=C1)SC2=C3C=C(SC3=CN=C2)C(=O)N
How it was run: as §1

[7] = compound: CCCS(=O)(=O)Nc1ccc(F)c(C(=O)c2c[nH]c3ncc(Cl)cc23)c1F
How it was run: as §1

barasertib = compound: CCN(CCCOc1ccc2c(Nc3cc(CC(=O)Nc4cccc(F)c4)[nH]n3)ncnc2c1)CCOP(=O)(O)O [barasertib]
How it was run: as §1

[8] = compound: CC[C@@H]1C(=O)N(C)c2cnc(Nc3ccc(C(=O)NC4CCN(C)CC4)cc3OC)nc2N1C1CCCC1
How it was run: as §1

volasertib = compound: CC[C@@H]1C(=O)N(C)c2cnc(Nc3ccc(C(=O)N[C@H]4CC[C@H](N5CCN(CC6CC6)CC5)CC4)cc3OC)nc2N1C(C)C [volasertib]
How it was run: as §1

[9] = compound: CCn1c(C(=O)N(C2CC2)C2CC2)cc2c3c(ncn3C)c(Nc3cc(C)n(C)n3)nc21
How it was run: as §1

[10] = compound: CCn1cc(-c2ccnc3[nH]c(-c4cccc(CN(C)C)c4)cc23)c(-c2ccc(NC(=O)N(C)C)cc2)n1
How it was run: as §1

[11] = compound: CN1CCC(CNc2ccc3ncc(-c4cccc(OC(F)(F)F)c4)n3n2)CC1
How it was run: as §1

saracatinib = compound: CN1CCN(CCOc2cc(OC3CCOCC3)c3c(Nc4c(Cl)ccc5c4OCO5)ncnc3c2)CC1 [saracatinib]
How it was run: as §1

[12] = compound: CC1=C(C(CC(=O)N1)C2=CC=C(C=C2)C(F)(F)F)C(=O)NC3=C(C=C4C(=C3)C=NN4)F
How it was run: as §1

vemurafenib = compound: CCCS(=O)(=O)Nc1ccc(F)c(C(=O)c2c[nH]c3ncc(-c4ccc(Cl)cc4)cc23)c1F [vemurafenib]
How it was run: as §1

[13] = compound: CC1=C(C=C(C=C1)NC(=O)C2=CC(=CC=C2)C(C)(C)C#N)NC3=CC4=C(C=C3)N=CN(C4=O)C
How it was run: as §1

sotrastaurin = compound: CN1CCN(c2nc(C3=C(c4c[nH]c5ccccc45)C(=O)NC3=O)c3ccccc3n2)CC1 [sotrastaurin]
How it was run: as §1

Measured: log2 fold change

P2RY1 (UniProt P47900)
inactive: ibrutinib -0.026 | [1] 0.102 | ralimetinib -0.045 | [2] -0.107 | [3] -0.322 | [4] 0.064 | [5] -0.009 | [6] 0.058 | [7] -0.08 | barasertib 0.034 | [8] 0.006 | volasertib -0.111 | [9] 0.022 | [10] 0.057 | [11] 0.093 | saracatinib 0.015

NSA2 (UniProt O95478)
inactive: ibrutinib 0.154 | [1] 0.068 | ralimetinib 0.012 | [2] 0.082 | [3] 0.01 | [12] -0.043 | [4] 0.223 | [5] -0.155 | [6] -0.027 | vemurafenib -0.035 | [7] 0.101 | barasertib -0.093 | [8] 0.067 | volasertib 0.034 | [9] -0.043 | [10] -0.441 | [11] -0.221 | saracatinib -0.084

PARD3B (UniProt Q8TEW8)
Sequence of UniProt Q8TEW8 (Q8TEW8 whole entry, looked up): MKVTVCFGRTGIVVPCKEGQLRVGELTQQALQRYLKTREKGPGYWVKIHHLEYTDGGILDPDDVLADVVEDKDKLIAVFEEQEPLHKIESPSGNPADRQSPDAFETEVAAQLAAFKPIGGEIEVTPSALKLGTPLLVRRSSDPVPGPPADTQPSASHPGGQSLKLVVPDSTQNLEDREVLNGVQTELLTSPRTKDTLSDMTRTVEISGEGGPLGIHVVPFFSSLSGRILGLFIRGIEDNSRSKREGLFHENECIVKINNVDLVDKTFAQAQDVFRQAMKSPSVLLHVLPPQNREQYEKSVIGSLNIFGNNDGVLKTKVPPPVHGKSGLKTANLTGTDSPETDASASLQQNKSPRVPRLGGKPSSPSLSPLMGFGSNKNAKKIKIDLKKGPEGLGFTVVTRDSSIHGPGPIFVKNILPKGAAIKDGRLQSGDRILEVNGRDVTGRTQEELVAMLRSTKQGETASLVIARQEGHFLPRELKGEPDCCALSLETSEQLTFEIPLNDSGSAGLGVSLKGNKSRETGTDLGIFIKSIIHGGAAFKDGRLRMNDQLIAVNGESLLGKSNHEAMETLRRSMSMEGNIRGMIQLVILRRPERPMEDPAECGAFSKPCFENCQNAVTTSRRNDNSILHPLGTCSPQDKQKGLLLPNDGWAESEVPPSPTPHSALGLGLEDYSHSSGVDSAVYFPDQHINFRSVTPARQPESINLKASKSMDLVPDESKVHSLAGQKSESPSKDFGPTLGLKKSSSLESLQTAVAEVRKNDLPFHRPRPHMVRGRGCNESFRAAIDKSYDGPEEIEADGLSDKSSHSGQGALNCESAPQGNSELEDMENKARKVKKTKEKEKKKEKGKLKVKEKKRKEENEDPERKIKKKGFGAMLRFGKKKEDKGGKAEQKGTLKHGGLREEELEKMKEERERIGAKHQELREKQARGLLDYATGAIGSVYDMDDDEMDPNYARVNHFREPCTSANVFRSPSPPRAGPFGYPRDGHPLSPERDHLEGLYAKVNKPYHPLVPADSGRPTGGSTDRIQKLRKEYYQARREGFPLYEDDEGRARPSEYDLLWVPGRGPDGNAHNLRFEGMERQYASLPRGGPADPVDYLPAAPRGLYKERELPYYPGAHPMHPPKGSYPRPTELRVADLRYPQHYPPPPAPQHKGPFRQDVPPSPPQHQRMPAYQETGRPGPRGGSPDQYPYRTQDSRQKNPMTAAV
inactive: [3] 0.091 | [4] 0.071 | [10] 1.46 | [11] -0.046 | saracatinib -0.002

MUC5AC (UniProt P98088)
inactive: ralimetinib -0.067 | [2] 0.06 | [12] 1.44 | [5] 0.041 | [9] 0

NR2C2 isoform 2 (UniProt P49116)
inactive: ibrutinib 0.069 | [1] -0.081 | ralimetinib 0.014 | [2] 0 | [3] -0.03 | [4] -0.064 | [13] 0.044 | [5] -0.019 | [6] -0.086 | vemurafenib -0.087 | [7] 0.049 | barasertib 0.017 | [8] -0.091 | volasertib -0.001 | [9] 0.003 | [10] 0.075 | [11] -0.074 | saracatinib -0.058 | sotrastaurin 0.002

NFATC4 isoform 2 (UniProt Q14934)
inactive: ibrutinib -0.053 | [1] -0.075 | [12] -0.067 | [4] -0.057 | [13] 0.125 | [6] -0.063 | vemurafenib 0.081 | [7] -0.013 | barasertib 0.059 | [8] -0.05 | volasertib -0.004 | [10] 0.053 | [11] 0.068 | saracatinib 0.044 | sotrastaurin 0.026

NSUN7 (UniProt Q8NE18)
inactive: ibrutinib 0.076 | [1] -0.025 | ralimetinib 0.168 | [2] -0.137 | [3] 0.042 | [13] 0.102 | [5] -0.009 | [6] -0.017 | vemurafenib -0.098 | [7] -0.046 | barasertib -0.084 | [8] -0.016 | volasertib 0.077 | [9] -0.049 | [10] -0.039 | [11] -0.032 | sotrastaurin 0.017

NUDT5 (UniProt C9JYY9)
inactive: [3] -0.111 | [12] -0.05 | [8] 0.036

NUDT6 (UniProt P53370)
Sequence of UniProt P53370 (P53370 whole entry, looked up): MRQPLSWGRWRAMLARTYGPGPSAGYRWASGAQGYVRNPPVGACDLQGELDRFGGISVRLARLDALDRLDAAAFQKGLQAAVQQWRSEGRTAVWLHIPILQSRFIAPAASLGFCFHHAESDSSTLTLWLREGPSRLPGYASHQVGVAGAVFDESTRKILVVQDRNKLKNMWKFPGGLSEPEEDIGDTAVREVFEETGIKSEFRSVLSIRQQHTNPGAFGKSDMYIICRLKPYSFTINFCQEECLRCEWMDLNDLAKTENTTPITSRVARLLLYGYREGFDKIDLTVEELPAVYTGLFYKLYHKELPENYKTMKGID
inactive: ralimetinib 0.065 | [2] -0.033 | [3] 0.054 | [4] 0.169 | [13] 0.011 | [5] -0.042 | vemurafenib 0.022 | [8] 0.091 | [9] -0.085 | saracatinib 0.05 | sotrastaurin -0.033

NRIP1 (UniProt P48552)
active: [10] -0.651
inactive: ibrutinib -0.018 | [1] -0.055 | ralimetinib -0.05 | [2] -0.165 | [3] -0.007 | [12] 0.093 | [4] -0.217 | [13] 0.175 | [5] -0.005 | [6] -0.102 | [7] 0.024 | barasertib 0.076 | volasertib -0.055 | [9] -0.124 | [11] 0.17 | saracatinib -0.071 | sotrastaurin -0.074

ORC3 (UniProt Q9UBD5)
inactive: [1] 0.161 | [12] -0.007 | [6] 0.03 | [7] -0.16 | volasertib 0.003 | [10] 0.185 | [11] -0.06

PAGE4 (UniProt O60829)
Sequence of UniProt O60829 (O60829 whole entry, looked up): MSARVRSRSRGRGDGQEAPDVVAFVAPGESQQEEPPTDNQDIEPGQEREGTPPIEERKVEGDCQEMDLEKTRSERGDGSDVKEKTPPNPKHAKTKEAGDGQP
inactive: ibrutinib 0.056 | [1] -0.029 | ralimetinib 0.028 | [2] -0.077 | [3] 0.072 | [4] -0.014 | [13] 0.04 | [5] 0.078 | [6] 0.004 | [7] 0.015 | barasertib 0.108 | [8] 0.039 | volasertib 0.002 | [9] -0.042 | [10] 0.476 | [11] -0.158 | saracatinib 0.046 | sotrastaurin 0.092

PAGE2B (UniProt Q5JRK9)
Sequence of UniProt Q5JRK9 (Q5JRK9 whole entry, looked up): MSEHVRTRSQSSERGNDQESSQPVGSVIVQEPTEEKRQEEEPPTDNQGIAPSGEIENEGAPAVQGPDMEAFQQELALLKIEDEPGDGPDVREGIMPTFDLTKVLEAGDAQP
inactive: [1] -0.049 | ralimetinib -0.024 | [2] -0.032 | [3] -0.054 | [12] 0.023 | [4] 0.044 | [13] -0.003 | [5] 0.238 | [6] 0.022 | vemurafenib 0.008 | [7] -0.056 | [8] -0.027 | volasertib -0.013 | [9] -0.008 | [10] -0.034 | [11] -0.239 | saracatinib 0.176 | sotrastaurin 0.05

MYH6 (UniProt P13533)
inactive: [1] -0.017 | ralimetinib 0.045 | [2] -0.157 | [3] 0.01 | [13] 0.047 | [5] -0.081 | [6] -0.172 | [7] -0.081 | barasertib 0.006 | [8] 0.215 | volasertib 0.084 | [9] -0.137 | sotrastaurin -0.017
active: ibrutinib 0.793

NUB1 (UniProt H7C5N1)
inactive: ralimetinib 0.133 | [2] -0.146 | [5] -0.131 | [9] 0.312

MYO10 (UniProt Q9HD67)
Sequence of UniProt Q9HD67 (Q9HD67 whole entry, looked up): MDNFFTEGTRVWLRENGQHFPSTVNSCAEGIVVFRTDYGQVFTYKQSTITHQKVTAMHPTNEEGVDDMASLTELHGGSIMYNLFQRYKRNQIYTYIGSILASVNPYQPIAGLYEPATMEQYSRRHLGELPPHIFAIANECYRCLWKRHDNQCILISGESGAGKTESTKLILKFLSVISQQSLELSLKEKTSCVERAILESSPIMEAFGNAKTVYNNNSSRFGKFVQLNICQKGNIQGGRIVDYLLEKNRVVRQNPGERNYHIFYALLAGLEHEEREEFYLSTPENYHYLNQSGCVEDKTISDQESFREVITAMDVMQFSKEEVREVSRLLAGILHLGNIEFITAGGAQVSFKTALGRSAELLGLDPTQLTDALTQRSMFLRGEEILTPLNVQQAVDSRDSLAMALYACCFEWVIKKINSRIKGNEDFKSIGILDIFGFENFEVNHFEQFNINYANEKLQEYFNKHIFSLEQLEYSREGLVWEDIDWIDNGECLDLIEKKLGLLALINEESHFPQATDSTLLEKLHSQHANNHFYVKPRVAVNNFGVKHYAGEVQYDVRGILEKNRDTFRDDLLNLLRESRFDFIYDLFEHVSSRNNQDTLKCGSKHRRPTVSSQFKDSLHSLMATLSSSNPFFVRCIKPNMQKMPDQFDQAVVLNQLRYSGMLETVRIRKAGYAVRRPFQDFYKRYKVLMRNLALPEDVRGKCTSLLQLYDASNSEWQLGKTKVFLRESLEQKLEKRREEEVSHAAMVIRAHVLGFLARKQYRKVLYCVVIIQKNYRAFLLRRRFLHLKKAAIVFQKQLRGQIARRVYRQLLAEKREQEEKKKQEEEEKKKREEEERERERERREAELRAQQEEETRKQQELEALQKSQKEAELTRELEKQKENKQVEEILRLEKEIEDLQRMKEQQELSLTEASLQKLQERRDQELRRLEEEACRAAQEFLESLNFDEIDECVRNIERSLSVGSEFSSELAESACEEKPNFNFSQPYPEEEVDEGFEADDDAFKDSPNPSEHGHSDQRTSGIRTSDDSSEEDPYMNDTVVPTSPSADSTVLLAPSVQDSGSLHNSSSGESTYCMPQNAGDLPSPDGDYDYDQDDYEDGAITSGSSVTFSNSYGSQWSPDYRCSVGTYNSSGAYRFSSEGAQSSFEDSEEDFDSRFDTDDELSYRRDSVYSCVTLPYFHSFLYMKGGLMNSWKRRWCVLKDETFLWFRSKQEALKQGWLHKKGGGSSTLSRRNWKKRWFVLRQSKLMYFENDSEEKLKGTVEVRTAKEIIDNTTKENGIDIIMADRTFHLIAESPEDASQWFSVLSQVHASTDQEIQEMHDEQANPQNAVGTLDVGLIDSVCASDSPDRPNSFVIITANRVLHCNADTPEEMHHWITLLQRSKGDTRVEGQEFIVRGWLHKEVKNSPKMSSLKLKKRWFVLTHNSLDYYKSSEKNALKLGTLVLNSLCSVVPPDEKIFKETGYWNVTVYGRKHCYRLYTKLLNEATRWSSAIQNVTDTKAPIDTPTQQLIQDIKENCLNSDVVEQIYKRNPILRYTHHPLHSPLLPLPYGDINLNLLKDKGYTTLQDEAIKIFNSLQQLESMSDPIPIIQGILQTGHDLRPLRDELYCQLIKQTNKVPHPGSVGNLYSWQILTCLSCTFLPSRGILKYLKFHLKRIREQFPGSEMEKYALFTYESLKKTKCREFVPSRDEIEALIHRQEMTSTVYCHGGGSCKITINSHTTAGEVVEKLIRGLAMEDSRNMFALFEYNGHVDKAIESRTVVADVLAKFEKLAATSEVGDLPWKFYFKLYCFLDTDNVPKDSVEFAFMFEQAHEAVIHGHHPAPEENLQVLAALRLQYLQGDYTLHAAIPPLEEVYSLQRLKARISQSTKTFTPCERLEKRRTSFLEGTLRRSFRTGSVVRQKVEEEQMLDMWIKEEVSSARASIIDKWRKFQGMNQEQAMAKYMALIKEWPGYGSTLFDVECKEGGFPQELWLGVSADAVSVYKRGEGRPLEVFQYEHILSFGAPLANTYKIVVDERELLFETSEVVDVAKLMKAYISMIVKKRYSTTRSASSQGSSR
active: [10] 1.26
inactive: ibrutinib -0.059 | ralimetinib -0.136 | [2] -0.385 | [3] 0.035 | [12] -0.078 | [13] -0.001 | [5] 0.042 | vemurafenib 0.483 | barasertib 0.171 | [9] -0.185 | [11] -0.381 | sotrastaurin -0.287

NR2F2 (UniProt P24468)
Sequence of UniProt P24468 (P24468 whole entry, looked up): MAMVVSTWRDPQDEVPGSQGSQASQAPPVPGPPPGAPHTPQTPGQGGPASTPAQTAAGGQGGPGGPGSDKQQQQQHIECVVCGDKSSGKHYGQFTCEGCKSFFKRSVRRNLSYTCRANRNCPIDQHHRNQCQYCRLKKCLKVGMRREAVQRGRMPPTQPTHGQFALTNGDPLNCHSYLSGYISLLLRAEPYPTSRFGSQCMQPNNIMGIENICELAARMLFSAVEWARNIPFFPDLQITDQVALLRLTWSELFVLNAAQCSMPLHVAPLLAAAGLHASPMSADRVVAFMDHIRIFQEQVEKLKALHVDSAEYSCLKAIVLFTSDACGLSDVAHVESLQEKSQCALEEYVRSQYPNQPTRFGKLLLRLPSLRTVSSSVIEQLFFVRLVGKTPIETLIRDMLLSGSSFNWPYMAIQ
inactive: ibrutinib 0.007 | [1] -0.09 | ralimetinib -0.006 | [2] -0.069 | [3] -0.067 | [12] 0.097 | [4] 0.032 | [13] -0.031 | [5] 0.065 | [6] -0.042 | [7] -0.081 | barasertib 0.01 | volasertib -0.146 | [9] -0.028 | [10] 0.005 | [11] -0.216 | saracatinib 0.014 | sotrastaurin 0.013

MT-ATP8 (UniProt P03928)
Sequence of UniProt P03928 (P03928 whole entry, looked up): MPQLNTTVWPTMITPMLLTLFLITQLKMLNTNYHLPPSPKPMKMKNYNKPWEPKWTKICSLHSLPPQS
active: [10] 0.711
inactive: ibrutinib -0.035 | [1] -0.052 | ralimetinib 0.005 | [2] -0.109 | [3] -0.087 | [12] -0.082 | [13] 0.153 | [5] 0.047 | [6] 0.104 | vemurafenib 0.033 | [7] -0.036 | barasertib 0.057 | [8] 0.063 | volasertib 0.015 | [9] 0.128 | [11] -0.144 | sotrastaurin -0.084

PAPOLG (UniProt Q9BWT3)
Sequence of UniProt Q9BWT3 (Q9BWT3 whole entry, looked up): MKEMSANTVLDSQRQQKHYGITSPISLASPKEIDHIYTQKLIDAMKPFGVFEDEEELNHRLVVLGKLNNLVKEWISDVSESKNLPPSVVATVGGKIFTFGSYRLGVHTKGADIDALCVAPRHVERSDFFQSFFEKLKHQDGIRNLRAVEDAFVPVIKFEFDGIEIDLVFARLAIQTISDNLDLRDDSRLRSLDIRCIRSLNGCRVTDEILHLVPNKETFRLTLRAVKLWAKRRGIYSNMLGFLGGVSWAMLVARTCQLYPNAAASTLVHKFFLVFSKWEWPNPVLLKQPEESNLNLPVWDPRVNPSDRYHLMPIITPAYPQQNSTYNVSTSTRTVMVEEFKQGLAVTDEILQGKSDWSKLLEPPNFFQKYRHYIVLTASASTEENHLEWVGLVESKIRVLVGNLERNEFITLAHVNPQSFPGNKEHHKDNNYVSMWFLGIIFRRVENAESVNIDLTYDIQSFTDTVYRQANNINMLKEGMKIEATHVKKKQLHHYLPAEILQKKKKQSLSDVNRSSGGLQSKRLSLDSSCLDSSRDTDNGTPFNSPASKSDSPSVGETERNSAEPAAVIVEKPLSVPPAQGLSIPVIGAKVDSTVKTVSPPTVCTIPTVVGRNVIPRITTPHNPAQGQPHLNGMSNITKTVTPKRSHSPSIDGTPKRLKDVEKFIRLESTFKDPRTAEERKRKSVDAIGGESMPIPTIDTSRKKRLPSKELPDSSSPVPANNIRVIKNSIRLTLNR
inactive: ralimetinib 0.01 | [2] -0.071 | [3] -0.19 | [12] -0.089 | [4] 0.012 | [13] -0.028 | [5] -0.092 | vemurafenib -0.176 | [8] -0.04 | [9] -0.02 | [10] -0.013 | [11] -0.049 | saracatinib -0.235 | sotrastaurin 0.031

NFAT5 isoform 4 (UniProt O94916)
inactive: ibrutinib -0.016 | [13] 0.088 | barasertib -0.039 | sotrastaurin 0

ORC1 (UniProt Q13415)
inactive: [8] 0.185

NTMT1 (UniProt S4R338)
inactive: [1] -0.182 | [6] 0.058 | [7] 0.043 | volasertib -0.002

— the supplement of paper PMC10849652
